Reference: PubChem BioAssay (EPA / NIEHS)
The source made the active and inactive calls. How the source made its calls: active means hit-call score of the fitted dose curve at least 0.9, where 1 is the maximum; inactive means score below 0.9.

Columns and labels:
[1] = read-out: TIMP metallopeptidase inhibitor 2 (TIMP2), TIMP2 (gene 7077); test: BSK_KF3CT_TIMP2: BioMAP Diversity Plus: KF3CT Assay for TIMP metallopeptidase inhibitor 2 (TIMP2) Biomarker Activity (AID 2283071); settings: primary human keratinocytes with fibroblasts; actives raise or lower the signal
Procedure, shortened: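 ELISA readout of TIMP-2 in keratinocyte plus foreskin fibroblast co-cultures (human skin primary cells), 24 h post-dose. Gain or loss of signal fitted relative to DMSO.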

[2] = read-out: Transforming growth factor beta 1 (TGFb1), TGFB1 (gene 7040); test: BSK_KF3CT_TGFb1: BioMAP Diversity Plus: KF3CT Assay for Transforming growth factor beta 1 (TGFb1) Biomarker Activity (AID 2283072); settings: primary human keratinocytes with fibroblasts; actives raise or lower the signal
Procedure, shortened: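 Read-out: ELISA for TGF-b1 in keratinocyte/foreskin fibroblast human skin co-culture, 24 h after dosing; bidirectional curve fit vs DMSO baseline; gain or loss of signal scored.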

[3] = read-out: C-C motif chemokine 2 (Homo sapiens) (UniProt P13500); test: BSK_KF3CT_MCP1: BioMAP Diversity Plus: KF3CT Assay for Monocyte Chemoattractant Protein 1 (MCP1/CCL2) Biomarker Activity (AID 2283073); settings: primary human keratinocytes with fibroblasts; actives raise or lower the signal
Procedure, shortened: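 ELISA readout of MCP-1 after 24 h chemical dosing of a human skin primary co-culture of keratinocytes and foreskin fibroblasts. Activity was fitted in both directions against DMSO.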

[4] = read-out: urokinase plasminogen activator (uPA), PLAU (gene 5328); test: BSK_KF3CT_uPA: BioMAP Diversity Plus: KF3CT Assay for urokinase plasminogen activator (uPA) Biomarker Activity (AID 2283075); settings: primary human keratinocytes with fibroblasts; actives raise or lower the signal
Procedure, shortened: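 Skin co-culture (keratinocytes + foreskin fibroblasts), human primary; 24 h post-dose; uPA by ELISA; gain/loss fit vs DMSO baseline.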

CD40, CD40 (gene 958) [5] = test: BSK_LPS_CD40: BioMAP Diversity Plus: LPS Assay for CD40 Biomarker Activity (AID 2283076); settings: primary human HUVEC with PBMC; actives raise or lower the signal
Procedure, shortened: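 Cells were dosed, incubated 24 h, then assayed for CD40 by ELISA. Gain or loss of signal was analysed relative to DMSO controls. The culture paired human umbilical vein endothelium with peripheral blood mononuclear cells.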

[6] = read-out: Interleukin-8 (IL8), CXCL8 (gene 3576); test: BSK_LPS_IL8: BioMAP Diversity Plus: LPS Assay for Interleukin-8 (IL8) Biomarker Activity (AID 2283078); settings: primary human HUVEC with PBMC; actives raise or lower the signal
Procedure, shortened: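 Readout is IL-8 by ELISA, taken 24 h after compounds were added to LPS-stimulated endothelial/PBMC co-cultures. Both increases and decreases relative to DMSO control were scored through bidirectional fitting.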

[7] = BSK_LPS_SRB: Viability Assessment in the BioMAP Diversity Plus: LPS Assay (AID 2283079); settings: primary human HUVEC with PBMC;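 further: total protein by sulforhodamine B absorbance as a cytotoxicity measure; measured one day after compound addition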
Procedure, shortened: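 Readout is SRB absorbance at 560 nm (0.1% stain, TCA-fixed parallel cultures) as a total-protein cytotoxicity measure. Cells: primary human umbilical vein endothelium plus peripheral blood mononuclear cells, 24 h after chemical exposure; DMSO served as baseline.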

[8] = read-out: Interleukin-1 alpha (IL1a), IL1A (gene 3552); test: BSK_LPS_IL1a: BioMAP Diversity Plus: LPS Assay for Interleukin-1 alpha (IL1a) Biomarker Activity (AID 2283080); settings: primary human HUVEC with PBMC; actives raise or lower the signal
Procedure, shortened: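 ELISA read-out of IL-1 alpha from a human primary vascular co-culture (endothelium plus PBMC) under LPS, sampled 24 hours post-dosing. Activity was fitted in both directions relative to DMSO controls.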

[9] = read-out: Monocyte Chemoattractant Protein-1 (MCP1), CCL2 (gene 6347); test: BSK_LPS_MCP1: BioMAP Diversity Plus: LPS Assay for Monocyte Chemoattractant Protein-1 (MCP1) Biomarker Activity (AID 2283081); settings: primary human HUVEC with PBMC; actives raise or lower the signal
Procedure, shortened: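 Human endothelial–PBMC co-cultures were dosed with chemical, then LPS-driven MCP-1 levels were quantified by ELISA at 24 h. Activity in either direction was fitted versus DMSO negative control.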

[10] = BSK_LPS_PGE2: BioMAP Diversity Plus: LPS Assay for Prostaglandin E2 (PGE2) Biomarker Activity (AID 2283082); settings: primary human HUVEC with PBMC; actives raise or lower the signal;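 on AC50: secreted prostaglandin E2 measured by ELISA in LPS-stimulated co-culture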
Procedure, shortened: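 ELISA read-out of PGE2 from human umbilical vein endothelial cells co-cultured with peripheral blood mononuclear cells under LPS, 24 h post-dose. Gain or loss of signal scored relative to DMSO baseline.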

[11] = read-out: Macrophage colony-stimulating factor (MCSF), CSF1 (gene 1435); test: BSK_LPS_MCSF: BioMAP Diversity Plus: LPS Assay for Macrophage colony-stimulating factor (MCSF) Biomarker Activity (AID 2283083); settings: primary human HUVEC with PBMC; actives raise or lower the signal
Procedure, shortened: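 ELISA readout of M-CSF after 24 h compound exposure in a human endothelial/PBMC co-culture. Activity, in either direction, is fitted relative to DMSO vehicle.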

[12] = read-out: Tissue Factor, F3 (gene 2152); test: BSK_LPS_TissueFactor: BioMAP Diversity Plus: LPS Assay for Tissue Factor Biomarker Activity (AID 2283084); settings: primary human HUVEC with PBMC; actives raise or lower the signal
Procedure, shortened: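 ELISA signal for cell-surface Tissue Factor (CD142) was read 24 h after compound dosing of an LPS-stimulated human endothelial–PBMC primary co-culture. Gain or loss of signal was scored relative to DMSO.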

[13] = read-out: Tumor necrosis factor (Homo sapiens) (UniProt P01375); test: BSK_LPS_TNFa: BioMAP Diversity Plus: LPS Assay for Tumour Necrosis Factor alpha (TNFa) Biomarker Activity (AID 2283085); settings: primary human HUVEC with PBMC; actives raise or lower the signal;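 on AC50: TNFa protein level quantified by ELISA in the co-culture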
Procedure, shortened: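 HUVEC/PBMC co-culture, LPS-stimulated; 24 h post-dose; TNFa by ELISA; gain or loss of signal fitted bidirectionally vs DMSO baseline.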

[14] = read-out: Vascular cell adhesion molecule 1 (VCAM1), VCAM1 (gene 7412); test: BSK_LPS_VCAM1: BioMAP Diversity Plus: LPS Assay for Vascular cell adhesion molecule 1 (VCAM1) Biomarker Activity (AID 2283086); settings: primary human HUVEC with PBMC; actives raise or lower the signal
Procedure, shortened: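 ELISA read-out of VCAM-1 at 24 h post-dosing in an LPS-driven HUVEC/PBMC primary human co-culture; gain or loss of signal fitted bidirectionally against DMSO baseline. Cytotoxicity tracked in parallel cultures by SRB total-protein staining.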

CD38, CD38 (gene 952) = test: BSK_SAg_CD38: BioMAP Diversity Plus: SAg Assay for CD38 Biomarker Activity (AID 2283087); settings: primary human HUVEC with PBMC; actives raise or lower the signal
Procedure, shortened: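 Measures CD38 on a human endothelial/PBMC co-culture driven by SEB and TSST-1, 24 h after compound exposure, using ELISA with fluorescence detection; DMSO defines baseline for bidirectional curve fitting.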

CD40, CD40 (gene 958) [15] = test: BSK_SAg_CD40: BioMAP Diversity Plus: SAg Assay for CD40 Biomarker Activity (AID 2283088); settings: primary human HUVEC with PBMC; actives raise or lower the signal
Procedure, shortened: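 Compounds were dosed onto a human primary endothelial–PBMC co-culture, and after 24 h CD40 was quantified by ELISA using a fluorescence signal. Activity in either direction was fitted relative to DMSO.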

CD69, CD69 (gene 969) = test: BSK_SAg_CD69: BioMAP Diversity Plus: SAg Assay for CD69 Biomarker Activity (AID 2283089); settings: primary human HUVEC with PBMC; actives raise or lower the signal;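 on AC50: cell surface CD69 protein quantified by ELISA with fluorescence detection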
Procedure, shortened: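 Values derive from bidirectional fitting relative to DMSO vehicle. Cells: umbilical vein endothelium plus peripheral blood mononuclear cells, treated 24 h before fluorescent ELISA for CD69.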

[16] = read-out: Monocyte Chemoattractant Protein-1 (MCP1), CCL2 (gene 6347); test: BSK_SAg_MCP1: BioMAP Diversity Plus: SAg Assay for Monocyte Chemoattractant Protein-1 (MCP1) Biomarker Activity (AID 2283090); settings: primary human HUVEC with PBMC; actives raise or lower the signal
Procedure, shortened: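 Values derive from bidirectional fitting of ELISA-measured MCP1 against DMSO controls. Readings were taken 24 h after dosing human vascular endothelial cells co-cultured with peripheral blood mononuclear cells under superantigen stimulation.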

[17] = read-out: E-selectin (Homo sapiens) (UniProt P16581); test: BSK_LPS_Eselectin: BioMAP Diversity Plus: LPS Assay for Eselectin Biomarker Activity (AID 2283077); settings: primary human HUVEC with PBMC; actives raise or lower the signal
Procedure, shortened: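 Primary human vascular co-culture (endothelium plus PBMC) was dosed with chemical, then E-selectin quantified by ELISA at 24 h. Endpoint values derive from bidirectional curve fitting relative to DMSO.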

[18] = read-out: Matrix Metallopeptidase 9 (MMP9), MMP9 (gene 4318); test: BSK_KF3CT_MMP9: BioMAP Diversity Plus: KF3CT Assay for Matrix Metallopeptidase 9 (MMP9) Biomarker Activity (AID 2283074); settings: primary human keratinocytes with fibroblasts; actives raise or lower the signal
Procedure, shortened: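 ELISA read-out of MMP-9 at 24 h post-dosing in a co-culture of human skin keratinocytes and foreskin fibroblasts. Gain or loss of signal was fitted in both directions against DMSO.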

Measured: AC50

Sequence of E-selectin (Homo sapiens) (P16581 whole entry, looked up): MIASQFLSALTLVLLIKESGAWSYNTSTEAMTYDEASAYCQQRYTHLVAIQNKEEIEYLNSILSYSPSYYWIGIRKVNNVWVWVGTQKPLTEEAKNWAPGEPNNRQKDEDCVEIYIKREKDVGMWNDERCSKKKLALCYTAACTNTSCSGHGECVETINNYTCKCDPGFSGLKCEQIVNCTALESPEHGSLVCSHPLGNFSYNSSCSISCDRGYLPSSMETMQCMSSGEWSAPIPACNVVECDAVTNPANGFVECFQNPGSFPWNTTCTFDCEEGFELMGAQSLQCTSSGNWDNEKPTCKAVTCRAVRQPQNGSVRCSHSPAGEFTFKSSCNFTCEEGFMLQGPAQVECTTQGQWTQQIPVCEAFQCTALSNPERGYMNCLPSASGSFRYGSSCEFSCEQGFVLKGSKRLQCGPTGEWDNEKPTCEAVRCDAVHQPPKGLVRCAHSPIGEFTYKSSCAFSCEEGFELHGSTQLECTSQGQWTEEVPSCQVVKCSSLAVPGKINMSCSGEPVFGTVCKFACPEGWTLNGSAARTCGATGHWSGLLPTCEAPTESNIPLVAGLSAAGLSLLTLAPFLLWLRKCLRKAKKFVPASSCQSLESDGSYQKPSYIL
Sequence of Tumor necrosis factor (Homo sapiens) (P01375 whole entry, looked up): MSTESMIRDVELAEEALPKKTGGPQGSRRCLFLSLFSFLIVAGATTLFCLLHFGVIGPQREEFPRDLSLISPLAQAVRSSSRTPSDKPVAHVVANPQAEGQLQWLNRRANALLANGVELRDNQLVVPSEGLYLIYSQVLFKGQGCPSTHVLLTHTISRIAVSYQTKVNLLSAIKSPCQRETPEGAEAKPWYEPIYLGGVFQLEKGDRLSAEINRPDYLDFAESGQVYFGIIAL

CCOP(=O)(OCC)Oc1nc(Cl)c(Cl)cc1Cl
inactive: [2] | [6] | [8] | [9] | [10] | [11] | [12]
active: [1] 32.9 µM | [3] 21.5 µM | [4] 9.55 µM | CD40, CD40 (gene 958) [5] 19.5 µM | [7] 10.7 µM | [13] 35.9 µM | [14] 16.7 µM | CD38, CD38 (gene 952) 29.6 µM | CD40, CD40 (gene 958) [15] 20 µM | CD69, CD69 (gene 969) 23.1 µM | [16] 23.9 µM

CCOP(=S)(OCC)Oc1nc(Cl)n(C(C)C)n1
active: [10] 14.1 µM
not listed: [17] | [18]
inactive: all other assays above

CCN(CC)C(=O)C(C)Oc1cccc2ccccc12 (configuration not stated)
active: [11] 0.274 µM
not listed: [6] | [18]
inactive: all other assays above

CC(C)=CC1C(C(=O)OCc2coc(Cc3ccccc3)c2)C1(C)C (configuration not stated)
active: CD69, CD69 (gene 969) 11.4 µM | [16] 20 µM
not listed: [17] | [18]
inactive: all other assays above

Cc1nc(N(C)C)nc(OC(=O)N(C)C)c1C
not listed: [6] | [17] | [18]
inactive: all other assays above

Nc1cnn(-c2ccccc2)c(=O)c1Cl
not listed: [17] | [18]
inactive: all other assays above

CCNC(=O)NC(=O)C(C#N)=NOC
not listed: [3] | [17]
inactive: all other assays above

CCOC(=O)C(C)OC(=O)c1cc(Oc2ccc(C(F)(F)F)cc2Cl)ccc1[N+](=O)[O-] (configuration not stated)
active: [7] 6.48 µM | [10] 2.12 µM | [13] 3.73 µM | CD38, CD38 (gene 952) 9.17 µM | CD40, CD40 (gene 958) [15] 3.97 µM | CD69, CD69 (gene 969) 12.8 µM
not listed: [18]
inactive: all other assays above

CCOc1nc(F)cc2nc(S(=O)(=O)Nc3c(Cl)cccc3Cl)nn12
active: [17] 20 µM
not listed: [6] | [18]
inactive: all other assays above
